# Experimental data reported in the supplement of paper PMC5734697.
# Test system: Caenorhabditis elegans
# Test: growth (movement index) relative to DMSO control, secondary screen (log2 fold change); higher = more growth (less anthelmintic activity)
# Details: 10 µM, 5 days, 20 °C, stage: L1 start
# Description: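 C. elegans growth assay: synchronised L1 larvae (~20 per well) in S-complete medium with HB101 E. coli were grown in 96-well plates with Pathogen Box compound at 10 µM (1% DMSO) for 5 days at 20 °C. Motility/growth was quantified by whole-plate movie imaging (INVAPP/Paragon movement index). The score is the log2 fold change of the median movement of 5 replicate wells (on different plates) relative to DMSO-only wells. The secondary screen retested the top 20 hits with the same library material (n = 5, 10 µM).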
row,SMILES,growth (log2)
1,CC(C)n1nc(-c2cc3c(Cl)cccc3[nH]2)c2c(N)ncnc21,-1.13
2,CCOC(=O)NC(=O)c1ccsc1NC(=O)c1nc2ccccc2s1,-1.05
3,CC(C)(C)CN1C(=O)C(c2ccccc2)(c2ccccc2)N=C1N,-5.87
4,O=C(Nc1ccc(F)c(-c2nc3cc(-c4ccccc4)cnc3[nH]2)c1)N1CCCC1,-4.01
5,O=C(Nc1cccnc1)c1c(O)c2cccc3c2n(c1=O)CC3,-4.82
6,COC(=O)C1=C(C)NC(C)=C(C(=O)OC(C)C)C1c1cccc2nonc12 (stereo not drawn),-1.42
7,O=C(Nc1nc(-c2ccccn2)cs1)C1CC1c1ccccc1F (stereo not drawn),-0.836
8,CN1CCN(c2cc(-c3ccc(F)cc3)nc(-c3ccncc3)n2)CC1,-2.12
9,O=C(c1ccco1)N(CCCn1ccnc1)c1nc2c(Cl)cccc2s1,-3.66
10,Clc1ccc(-n2cc(COc3ccnc4ccccc34)nn2)cc1,-2.02
11,Nc1ccc(C(=O)Nc2ccc(-c3nc4ccccc4o3)cc2)cc1,-5.41
12,O=C(Nc1ccc2c(c1)B(O)OC2)c1ccccc1C(F)(F)F,-7.62
13,CC(=O)OCC1OC([S-])C(OC(C)=O)C(OC(C)=O)C1OC(C)=O.CCP(CC)CC.[Au+] (stereo not drawn),-7.16
14,CC(C)n1ncc2c(C(=O)NCC(c3cccs3)N3CCOCC3)cc(-c3ccccc3)nc21 (stereo not drawn),-8.04
15,CCc1ccc([C@@H]2C[C@H](C(F)(F)F)n3ncc(C(=O)NCc4ccc(OC)cc4)c3N2)cc1,-3.6
16,CC(C)C(C(=O)Nc1ccc(S(=O)(=O)N(C)C)cc1)c1ccc(Cl)cc1 (stereo not drawn),-2.66
17,Cc1cc(C(=O)Nc2ccc(-c3ccccc3)cc2)no1,-6.92
18,COC(=O)Nc1nc2cc(C(=O)c3ccccc3)ccc2[nH]1,-5.72
